Inconclusive results are not listed. Activity calls are given as the source filed them. Unless noted, calls follow the shape of the dose curve; as a rule, active = well fitted curve in the direction sought with a large enough effect in the repeat runs; inconclusive = weak or mixed curves; inactive = no such curve, though single readings can be large; an effect the other way counts as inactive or inconclusive.

These results are taken from PubChem BioAssay (Tox21).

The nature of assay [1]: qHTS assay to identify small molecule antagonists of the glucocorticoid receptor (GR) signaling pathway - cell viability counter screen (AID 720693). Also: nearly all actives have a fitted effect of over 55% in size.
A short description of assay [2]: qHTS assay for identifying genotoxic compounds that show differential cytotoxicity against isogenic chicken DT40 cell lines with known DNA damage response pathways - wild type cell line (AID 743012). Also: nearly all actives have a fitted effect of over 60% in size. Also: potency is read from the fitted curve at half-maximal effect. An outline of the steps: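 Endpoint: CellTiter-Glo luminescence, 30 min RT. Cells: wild type DT40, 300/well. Exposure: compounds in DMSO, 40 h, 37 C/5% CO2, after ~0.5 h pre-incubation.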

Assay [3] in a line: qHTS assay for identifying genotoxic compounds that show differential cytotoxicity against isogenic chicken DT40 cell lines with known DNA damage response pathways - Rev3 mutant cell line (AID 743014). Also: nearly all actives have a fitted effect of over 55% in size. Also: potency is read from the fitted curve at half-maximal effect.
The nature of assay [4]: qHTS assay for identifying genotoxic compounds that show differential cytotoxicity against isogenic chicken DT40 cell lines with known DNA damage response pathways - Rad54/Ku70 mutant cell line (AID 743015). Also: nearly all actives have a fitted effect of over 60% in size. Also: potency is read from the fitted curve at half-maximal effect.
Assay [5] is described as follows: qHTS assay to identify small molecule antagonists of the androgen receptor (AR) signaling pathway - cell viability counter screen (AID 743033; also: nearly all actives have a fitted effect of over 45% in size).
Assay [6] addresses Androgen receptor (Homo sapiens) (UniProt P10275). In words: qHTS assay to identify small molecule antagonists of the androgen receptor (AR) signaling pathway (AID 743035; active = well fitted inhibition curve with a large enough effect in the signal ratio in the repeat runs, not every such curve was filed as active; the % refers to the signal ratio). In outline: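 R1881 agonist challenge of a HEK293 UAS-beta-lactamase AR reporter line in the presence of compound (16 h, 37C); signal taken as FRET fluorescence after 2 h with LiveBLAzer B/G substrate at room temperature.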

The target is the same in assay [7]. The assay is described as follows: qHTS assay to identify small molecule agonists of the androgen receptor (AR) signaling pathway (AID 743036; active = well fitted activation curve with a large enough effect in the signal ratio in the repeat runs, with a control signal flat, not every such curve was filed as active; the % refers to the signal ratio). An outline of the steps:
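Activation was read as beta-lactamase FRET signal from LiveBLAzer B/G substrate, added for 2 h at room temperature. Before that, GeneBLAzer AR-UAS-bla GripTite (HEK293) cells had 16 h compound exposure at 37C.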

Assay [8] has the same target. In words: qHTS assay to identify small molecule agonists of the androgen receptor (AR) signaling pathway using the MDA cell line (AID 743040; also: nearly all actives have a fitted effect of over 20% in size). An outline of the steps: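 Stable MMTV-luciferase reporter in MDA-kb2 cells; note the promoter carries GR as well as AR response elements. 16 h compound treatment, 37C, 0% CO2; ONE-Glo luminescence endpoint.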
Assay [9] can be described thus: qHTS assay to identify small molecule antagonists of the androgen receptor (AR) signaling pathway using the MDA cell line - cell viability counter screen (AID 743041; also: nearly all actives have a fitted effect of over 45% in size). An outline of the steps:
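Using the breast carcinoma line MDA-kb2 AR-luc, test chemicals were co-incubated with R1881 for 16 h; CellTiter-Fluor reagent, added at 15.5 h, provided a fluorescence measure of live cells.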

Assay [10] deals with Androgen receptor (Homo sapiens) (UniProt P10275). The assay is described as follows: qHTS assay to identify small molecule antagonists of the androgen receptor (AR) signaling pathway using the MDA cell line (AID 743042; also: nearly all actives have a fitted effect of over 55% in size). In outline: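 Antagonist mode: compounds plus R1881 agonist added to MDA-kb2 AR-luc cells, incubated 16 h at 37C. Luciferase reporter luminescence quantified, with multiplexed CellTiter-Fluor readout for cell viability.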
Chain of Androgen receptor (Homo sapiens) (P10275 whole entry, looked up): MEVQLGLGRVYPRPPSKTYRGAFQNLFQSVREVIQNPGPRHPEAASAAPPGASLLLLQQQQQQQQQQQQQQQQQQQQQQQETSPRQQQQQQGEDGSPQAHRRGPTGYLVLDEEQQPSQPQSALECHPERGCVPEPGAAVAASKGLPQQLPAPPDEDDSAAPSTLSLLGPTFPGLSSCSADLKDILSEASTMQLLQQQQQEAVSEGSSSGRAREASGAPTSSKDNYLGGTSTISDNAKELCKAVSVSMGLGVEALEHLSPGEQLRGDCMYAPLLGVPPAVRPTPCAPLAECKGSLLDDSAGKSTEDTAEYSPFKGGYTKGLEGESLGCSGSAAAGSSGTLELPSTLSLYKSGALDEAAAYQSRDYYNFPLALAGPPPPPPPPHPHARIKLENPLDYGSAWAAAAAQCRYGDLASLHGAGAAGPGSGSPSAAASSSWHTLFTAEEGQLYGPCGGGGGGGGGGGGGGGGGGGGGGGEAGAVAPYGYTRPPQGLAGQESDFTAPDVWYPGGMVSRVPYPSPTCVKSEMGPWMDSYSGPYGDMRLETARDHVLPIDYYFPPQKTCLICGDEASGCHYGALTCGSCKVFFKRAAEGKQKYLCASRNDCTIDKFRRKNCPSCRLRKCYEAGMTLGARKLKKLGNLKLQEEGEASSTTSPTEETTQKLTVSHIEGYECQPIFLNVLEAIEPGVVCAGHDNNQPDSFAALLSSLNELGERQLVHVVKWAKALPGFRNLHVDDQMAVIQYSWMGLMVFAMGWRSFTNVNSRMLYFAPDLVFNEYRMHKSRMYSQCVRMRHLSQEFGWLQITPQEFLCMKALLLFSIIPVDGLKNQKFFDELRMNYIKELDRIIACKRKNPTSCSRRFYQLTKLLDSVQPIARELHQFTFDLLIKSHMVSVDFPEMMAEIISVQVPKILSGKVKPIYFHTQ

Assay [11] in a line: qHTS assay to identify small molecule antagonists of the thyroid receptor (TR) signaling pathway - cell viability counter screen (AID 743064). Also: nearly all actives have a fitted effect of over 50% in size. In outline: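 In-well cytotoxicity read by CellTiter-Fluor (30 min, 37 C) following 23.5 h exposure of GH3 cells bearing a TRE-luciferase sensor. Compounds were added alongside 1 nM (final) T3 to drive TR transactivation.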
Assay [12] is described as follows: qHTS assay to identify small molecule antagonists of the thyroid receptor (TR) signaling pathway (AID 743065). Also: nearly all actives have a fitted effect of over 55% in size. Also: potency is read from the fitted curve at half-maximal effect. In outline:
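Antagonism measured as loss of luciferase signal in GH3 cells stably carrying a TRE-luciferase reporter, co-treated with compound and T3 (1 nM final) for 23.5 h at 37 C. Viability was read in the same well by CellTiter-Fluor.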

Assay [13] relates to thyroid hormone receptor (rat, GH3 cells). In words: qHTS assay to identify small molecule agonists of the thyroid receptor (TR) signaling pathway (AID 743066; calls by dose curve).
The target of assay [14] is Estrogen receptor (Homo sapiens) (UniProt P03372). In words: qHTS assay to identify small molecule antagonists of the estrogen receptor alpha (ER-alpha) signaling pathway (AID 743069; active = well fitted curve in the direction sought with a large enough effect in the signal ratio in the repeat runs, not every such curve was filed as active; the % refers to the signal ratio). In outline:
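Fluorescence intensity from a beta-lactamase FRET substrate served as the read-out. Cells: HEK293 with stably integrated ER-alpha-UAS-bla reporter. Agonist 17beta-estradiol was co-added with compounds; incubation 18 hr at 37C, substrate 2 hr at room temperature.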

The nature of assay [15]: qHTS assay to identify small molecule antagonists of the estrogen receptor alpha (ER-alpha) signaling pathway - cell viability counter screen (AID 743074; calls by dose curve; also: nearly all actives have a fitted effect of over 45% in size).
Assay [16] concerns the target Estrogen receptor (Homo sapiens) (UniProt P03372). The assay is described as follows: qHTS assay to identify small molecule agonists of the estrogen receptor alpha (ER-alpha) signaling pathway (AID 743075; calls by dose curve).
For assay [17] the target is unchanged. The assay is described as follows: qHTS assay to identify small molecule agonists of the estrogen receptor alpha (ER-alpha) signaling pathway using the BG1 cell line (AID 743079). Also: nearly all actives have a fitted effect of over 20% in size. Also: potency is read from the fitted curve at half-maximal effect.
Assay [18] is described as follows: qHTS assay to identify small molecule antagonists of the estrogen receptor alpha (ER-alpha) signaling pathway using the BG1 cell line (AID 743080; calls by dose curve;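 also: BG1 cells stimulated with 17beta-estradiol alongside compound; series mostly up to about 70 µM; nearly all actives have a fitted effect of over 25% in size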). In outline:
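Readout is ONE-Glo luminescence, taken 30 min at room temperature after reagent addition, preceded by a CellTiter-Fluor viability read; BG1-Luc-4E2 cells had received compound and 17beta-estradiol for 21.5 h at 37 C.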

A short description of assay [19]: qHTS assay to identify small molecule antagonists of the estrogen receptor alpha (ER-alpha) signaling pathway using the BG1 cell line - cell viability counter screen (AID 743081).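 Also: compound given together with 17beta-estradiol as the ER stimulus; series mostly up to about 70 µM; nearly all actives have a fitted effect of over 45% in size.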
Assay [20] has as its target Aromatase (Homo sapiens) (UniProt P11511). The assay is described as follows: qHTS assay to identify aromatase inhibitors (AID 743083).

Chain of Aromatase (Homo sapiens) (P11511 whole entry, looked up): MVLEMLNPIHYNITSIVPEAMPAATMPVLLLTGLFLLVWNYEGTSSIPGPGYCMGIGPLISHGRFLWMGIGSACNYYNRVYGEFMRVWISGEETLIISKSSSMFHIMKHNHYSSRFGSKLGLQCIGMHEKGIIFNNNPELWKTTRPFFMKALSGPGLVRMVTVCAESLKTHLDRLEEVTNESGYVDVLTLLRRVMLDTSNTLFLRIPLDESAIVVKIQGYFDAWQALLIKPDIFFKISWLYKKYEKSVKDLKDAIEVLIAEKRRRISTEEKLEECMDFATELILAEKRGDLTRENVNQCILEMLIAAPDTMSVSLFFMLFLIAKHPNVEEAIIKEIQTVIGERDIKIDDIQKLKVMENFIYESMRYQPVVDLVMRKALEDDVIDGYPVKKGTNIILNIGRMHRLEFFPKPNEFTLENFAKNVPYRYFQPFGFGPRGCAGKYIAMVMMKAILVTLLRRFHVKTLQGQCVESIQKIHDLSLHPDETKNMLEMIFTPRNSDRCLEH
Chain of Estrogen receptor (Homo sapiens) (P03372 whole entry, looked up): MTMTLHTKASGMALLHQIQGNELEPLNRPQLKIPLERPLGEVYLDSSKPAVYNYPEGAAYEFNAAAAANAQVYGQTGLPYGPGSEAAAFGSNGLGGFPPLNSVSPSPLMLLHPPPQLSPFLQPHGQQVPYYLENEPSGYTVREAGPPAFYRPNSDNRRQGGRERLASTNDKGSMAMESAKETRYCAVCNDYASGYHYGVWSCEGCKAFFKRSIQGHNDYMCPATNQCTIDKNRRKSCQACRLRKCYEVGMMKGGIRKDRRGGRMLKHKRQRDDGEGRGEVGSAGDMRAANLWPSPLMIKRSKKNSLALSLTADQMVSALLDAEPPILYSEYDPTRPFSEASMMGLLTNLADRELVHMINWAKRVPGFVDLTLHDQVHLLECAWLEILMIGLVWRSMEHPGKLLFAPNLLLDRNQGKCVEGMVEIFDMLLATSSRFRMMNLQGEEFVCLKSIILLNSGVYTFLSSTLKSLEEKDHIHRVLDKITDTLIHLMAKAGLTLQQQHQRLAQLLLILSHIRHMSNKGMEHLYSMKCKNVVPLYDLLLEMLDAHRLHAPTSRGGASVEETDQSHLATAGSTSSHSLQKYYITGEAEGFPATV

As to `C=C(C)C(=O)OC(C)C`, the Potency entry in [1], in assay [2], in assay [3], in assay [4], in assay [5] and in assay [6] was “inactive” in each case. Besides, the Potency entry in [8], in [9], in assay [10], in [11], in [12] and in assay [13] was “inactive” each time. Also, the Potency entry in assay [14], in assay [16], in assay [17], in [18], in assay [19] and in [20] was “inactive” in each case. Further, the molecule was classed as inactive in [7] and in assay [15].

With `COc1ccccc1OC(=O)Oc1ccccc1OC`, the Potency entry in [1], in assay [2], in [3], in assay [4], in [5] and in [8] was “inactive” throughout. In addition, the Potency entry in assay [9], in assay [10], in [11], in assay [12], in assay [13] and in assay [19] was “inactive” in each case. For the same molecule, the Potency result in assay [20] was “inactive”. The molecule was classed as inactive in assay [7] and in assay [15].

Regarding `CC1(C)[C@H]2CC[C@]1(C)[C@H](O)C2`, the Potency result in assay [1], in assay [2], in [3], in assay [4], in assay [5] and in [9] was “inactive” in each case. Also, the Potency result in assay [11], in assay [12], in [13], in [19] and in assay [20] was “inactive” each time. The molecule was called inactive in [15].

With `COc1ccc(C(C)=O)cc1`, the Potency result in [1], in assay [2], in [3], in assay [4], in assay [5] and in [6] was “inactive” throughout. Also, the Potency result in assay [8], in [9], in assay [10], in [12], in assay [13] and in [16] was “inactive” throughout. Also, the Potency entry in assay [18], in assay [19] and in assay [20] was “inactive” in each case. For the same molecule, the call in [7] was inactive. In [17], the Potency is 44600 nM (active).

Turning to `COc1ccc(OC)c(OC)c1`, the Potency entry in [1], in assay [2], in assay [3], in [4], in [5] and in [9] was “inactive” each time. Besides, the Potency entry in assay [11], in assay [12], in [13], in assay [14], in assay [16] and in assay [19] was “inactive” each time. Further, the Potency result in [20] is “inactive”. The call in [15] was inactive.

With `Cc1ncsc1CCO`, the Potency result in assay [1], in assay [2], in assay [3], in [4], in [5] and in assay [9] was “inactive” in each case. The Potency entry in assay [11], in [12], in assay [13], in [14], in [16] and in assay [17] was “inactive” in each case. In addition, the Potency result in assay [18], in assay [19] and in assay [20] was “inactive” throughout. For the same molecule, in assay [15], the call was inactive.

In the case of `CC(C)c1cccc(C(C)C)c1NC(=O)NS(=O)(=O)c1cc(C(C)(C)O)co1`, the Potency result in assay [1], in assay [2], in [3], in assay [4], in assay [5] and in assay [9] was “inactive” in each case. In addition, the Potency entry in assay [11], in assay [12], in assay [13] and in assay [19] was “inactive” throughout. Further, the outcome in assay [15] was inactive.

Regarding `c1ccc(OCc2ccc(CCCN3CCOCC3)cc2)cc1`, the Potency result in assay [1], in [5], in assay [8], in [13], in assay [14] and in [16] was “inactive” in each case. In addition, the Potency result in [17], in assay [19] and in assay [20] was “inactive” each time. Also, the Potency is 531 nM (active) in assay [2], 168 nM (active) in assay [3], 596 nM (active) in assay [4] and 21100 nM (active) in [12]. Further, the call in assay [7] and in [15] was inactive.

For the molecule `NC(=S)N/N=C/c1cccnc1`, the Potency result in assay [1], in assay [2], in assay [3], in assay [4], in assay [5] and in assay [6] was “inactive” throughout. In addition, the Potency entry in assay [8], in assay [9], in assay [10], in [11], in [12] and in [13] was “inactive” each time. For the same molecule, the Potency result in [19] and in [20] was “inactive” in each case. Also, the molecule was called inactive in [7] and in [15].
